Experimental data reported in PubChem BioAssay AID504466 (National Center for Advancing Translational Sciences (NCATS), 2011).
Among all 330,000 compounds or so, about 4,200 (1.3%) were called active. About 6% were inconclusive and are not listed. For the sample, actives were picked, then their nearest neighbours and some compounds at random. Values without a mark were called inactive. The call rests on the fitted dose curve; in most records, active means well fitted activation curve with a large enough effect; inconclusive means small, poorly fitted or top-dose-only effect; inactive means no such curve, though single readings can be large or run the other way.

test: qHTS screen for small molecules that induce genotoxicity in human embryonic kidney (HEK293T) cells expressing luciferase-tagged ELG1; settings: HEK293T ELG1-luciferase reporter, luminescence, 16 h; series mostly up to 46 µM; activity change, positive = activation: at the top concentration; further: nearly all actives have a fitted effect of over 60% in size; on activity change, positive = activation: % of control where 0% means no effect
From the text: NIH Molecular Libraries Probe Production Network [MLPCN] NIH Chemical Genomics Center [NCGC] MLPCN Grant: 1 R03 MH092164-01 Assay Provider: Kyungjae Myung, NHGRI, NIH Keywords: MLPCN, qHTS, NCGC, genotoxicity, cancer Assay Overview: Cancer cells divide rapidly compared to normal cells in the body. During cell division, cancer cells need to duplicate their genome by DNA replication. The failure of genome duplication leads to cancer cells' death. Therefore, inhibitors of DNA replication could specifically kill cancer cells. Based on this concept, many chemotherapeutic agents were developed and have been used to treat cancer patients. However, there are a limited number of agents available in the clinical setting, and some of those that do exist have low efficacy and severe side effects. Therefore, if we can find the compounds that effectively block DNA replication either by directly damaging DNA or by inhibiting other cellular mechanisms, the options for cancer treatment will be broadened. With this in mind, we developed a quantitative high-throughput ELG1-luciferase reporter gene assay. Since the level of human ELG1 protein is enhanced in response to genetic stresses, increases in luciferase activity can be used to identify compounds that cause genetic stress.
Assay Protocol Summary: For genotoxicity screening, 2,000 cells in 5 uL/well were dispensed into white, solid-bottom 1536-well plates using a solenoid-based dispenser. Following transfer of 23 nL compound or DMSO vehicle by a pin tool, the plates were incubated 16 hr at 37 °C and 5% CO2. 5 ul ONE-Glo (Promega) was then added to each plate and following a 30 min incubation at room temperature, luciferase activity was quantified on a ViewLux CCD-based plate reader.
Potency means the concentration at half of the fitted maximal effect.

| SMILES | activity change, positive = activation | Potency |
| --- | --- | --- |
| Cc1cc(C(=O)NNC(=O)c2ccccc2O)c(C)o1 | 0.664% |  |
| O=C(C[C@@H]1C/C=C\CCC(=O)OC[C@@H]2CCCN2C1=O)NCCO | 3.18% |  |
| CCCOC(=O)Nc1ccccc1C(N)=O | -0.681% |  |
| NC[C@H](Cc1ccccc1)NCCc1cc(C(F)(F)F)cc(C(F)(F)F)c1 | 0.0851% |  |
| CC(C)(C)NC(=O)NC(=O)COC(=O)Cc1ccc(Cl)cc1Cl | -0.247% |  |
| COc1ccccc1-c1sc2ccccc2c1C#CC1(O)CCCCC1 | -0.785% |  |
| COc1ccc(S(=O)(=O)Nc2cccc3c2O[C@H](CN(C)S(=O)(=O)c2ccc(OC)cc2)[C@@H](C)CN([C@H](C)CO)C3=O)cc1 | -0.316% |  |
| COc1ccccc1N(CCOc1ccccc1)S(=O)(=O)c1ccccc1 | -3.11% |  |
| CCN1C[C@@H]2[C@@H]3C(=O)N(Cc4ccccc4)C(=O)[C@@H]3[C@](Cc3ccccc3)(C(=O)OC)N2C1=NC1CCCCC1 | -3.08% |  |
| O=C(NCc1ccc2c(c1)OCO2)c1cc([N+](=O)[O-])ccc1N1CCOCC1 | -2.21% |  |
| C[C@H](CO)N1C[C@H](C)[C@@H](CN(C)C(=O)NC2CCCCC2)Oc2ccc(NC(=O)c3ccncc3)cc2C1=O | 3.77% |  |
| COc1ccc(-c2nnc3ccc(SCc4ccccc4)nn23)cc1 | -0.849% |  |
| CC(=O)c1c(C)[nH]c(C(=O)COC(=O)c2cccs2)c1C | 15.1% |  |
| COc1ccc(S(=O)(=O)N2CCOCC2)cc1NC(=O)c1ccc(OCC(C)C)c(OC)c1 | -1.88% |  |
| O=C(Nc1ccc2c(c1)OCO2)c1ccc(N2C(=O)c3ccccc3C2=O)cc1 | 10.5% |  |
| CCOc1ccccc1-c1cc(C(=O)N2CCOCC2)c2ccccc2n1 | -7.76% |  |
| CC(OC(=O)c1ccc(Cl)cc1O)C(=O)NCCC1=CCCCC1 (centres undefined) | -1.69% |  |
| O=C(CSc1nc2ccccc2c(=O)n1-c1ccc(F)cc1)NC1CC1 | 4.22% |  |
| O=C(NN=Cc1ccc(N2CCOCC2)cc1)c1cc2ccccc2cc1O | -2.13% |  |
| Cc1noc(C)c1NC(=O)Nc1ccc2c(c1)C(=O)N([C@H](C)CO)C[C@H](C)[C@@H](CN(C)S(=O)(=O)c1cn(C)cn1)O2 | 2.22% |  |
| CCc1ccc(C(=O)COC(=O)c2ccco2)cc1 |  | 23.1 µM (active) |
| COc1cccc(NC(=O)CSc2nnc(C3CCCCC3)n2N)c1 | -1.51% |  |
| Cc1ccc(-n2c(C)cc(C(=O)CSc3nnc4ccccn34)c2C)cc1 |  | 5.17 µM (active) |
| CCOC(=O)C1=CN(Cc2ccc(Br)cc2)S(=O)(=O)NC1C (centres undefined) | 2.38% |  |
| COc1ccccc1-c1nnc2n1N=C(c1ccc(OC(F)F)c(OCC3CC3)c1)CS2 | 7.86% |  |

| SMILES | activity change, positive = activation | Potency |
| --- | --- | --- |
| Cc1ccn2cc(-c3nonc3C)cc2c1 |  | 23.1 µM (active) |
| COc1ccc(CCNC(=O)COC(=O)Cc2ccccc2F)cc1 | 2.3% |  |
| Cc1ccc(-n2nc3cc(C)c(NC(=O)c4cccnc4)cc3n2)cc1 | 15.3% |  |
| CCNC(=O)N(CC)C[C@H]1N[C@@](CC)(C(=O)OC)[C@H]2C(=O)N(Cc3ccccc3)C(=O)[C@@H]12 | 0.0201% |  |
| CCCCNC(=O)C(C)N(CCN(C)C)C(=O)CCCCCN1C(=O)NC(c2ccc(Cl)cc2)C(C(=O)OCc2ccccc2)=C1C (centres undefined) | -3.93% |  |
| O=C(Nc1ccccc1C(F)(F)F)c1cc(-c2ccc(O)cc2)on1 | 13.9% |  |
| CC(C)/C=N/NC(=O)c1cc(Br)ccc1O | -0.104% |  |
| O=C(Nc1cc(C(F)(F)F)ccc1Cl)C(=O)N1CCCCC1 | 2.63% |  |
| Cc1cc(/C=C2/NC(=O)NC2=O)c(C)n1-c1cccnc1 | 8.4% |  |
| CCOC(=O)[C@H]1[C@H]2COc3ccccc3[C@@H]2N2C(=O)CN(Cc3ccccc3)C(=O)[C@@]12C | 0.713% |  |
| Cc1ccccc1OCC(=O)Nc1nc(C)c(C(=O)N(C)C)s1 | -0.0756% |  |
| COc1ccc2c(c1OC)C(=O)c1ccccc1C2=O |  | 5.17 µM (active) |
| COc1ccc(-c2nc3cnccn3c2NC2CCCCC2)cc1-c1cccc(Cl)c1 | -2.5% |  |
| CC(CNC(=O)Cn1cnc2c(OCc3ccccc3)ncnc21)c1ccccc1 (centres undefined) | 1.33% |  |
| COCCn1c(C)cc(C(=O)CN2c3cccc4cccc(c34)S2(=O)=O)c1C | 6.69% |  |
| Cc1cccc(NC(=O)Nc2cccc(Oc3c(F)c(F)c(F)c(F)c3F)c2)c1 | 0.228% |  |
| COc1ccc(-n2ncc3c(N4CCCc5ccccc54)ncnc32)cc1 |  | 1.16 µM (active) |
| COc1ccc(C2=Nn3c(nnc3-c3ccccc3OC)SC2)cc1OC1CCCC1 | -7.28% |  |
| CC(C)(C)OC(=O)C[C@@H]1C/C=C\C[C@@H](CC(=O)N(CCO)Cc2ccccc2)C(=O)N[C@H](Cc2ccccc2)COC1=O | -0.66% |  |
| COc1cc(C=NNC(=O)c2cccnc2)ccc1OC(=O)c1ccccc1F | 0.184% |  |
| FC(F)(F)c1nc2ccccc2nc1N/N=C/c1ccc(Cl)cc1 | -2.13% |  |
| O=C(N[C@@H]1C/C=C\C[C@@H](CC(=O)N(CCO)Cc2ccccc2)C(=O)N[C@H](Cc2ccccc2)COC1=O)OCC1c2ccccc2-c2ccccc21 | -0.759% |  |
| Cc1cc(S(=O)(=O)N2CCOCC2)ccc1OCC(=O)N1CCOCC1 | -0.859% |  |
| NS(=O)(=O)c1ccc(CNC(=S)NC(=O)c2ccco2)cc1 | 2.68% |  |
| Cc1cccc(-n2ncc3c(N4CCc5ccccc54)ncnc32)c1 |  | 2.59 µM (active) |

| SMILES | activity change, positive = activation | Potency |
| --- | --- | --- |
| COc1ccc(S(=O)(=O)N2CCOCC2)cc1NC(=O)CSc1nnc(NC2CC2)s1 | -2.72% |  |
| COc1cc2c(-c3ccc4c(c3)OCO4)c(-c3ccsc3)oc(=O)c2cc1OC | 0.908% |  |
| Oc1ccc(/C=N/NC2=NCCCCC2)c(O)c1 |  | 7.31 µM (active) |
| CNC(=O)c1ccc2nc(NC(C)=O)sc2c1 |  | 18.4 µM (active) |
| COc1ccc(NC(=O)CS(=O)(=O)c2ccccc2)cc1 | 9.22% |  |
| CCOc1ccccc1Nc1nnc(SCC(=O)NCC2CCCO2)s1 (centres undefined) | -2.62% |  |
| Cc1ccc(S(=O)(=O)N2CCN(C(=O)CN3C(=O)NC(C)(c4ccc(Cl)cc4)C3=O)CC2)c(C)c1 (centres undefined) | -3.81% |  |
| CC1(C)Cc2ccccc2/C(=C/C(=O)c2ccccc2)N1 | -2.7% |  |
| COc1ccc(C2(c3ccc(OC)cc3)NC(=O)N(CC(=O)Nc3cc(C)on3)C2=O)cc1 | -1.6% |  |
| O=C(OCC(=O)N1CCCCCC1)c1ccc(Br)c(S(=O)(=O)N2CCOCC2)c1 | -3.75% |  |
| CCCn1nnc2sc3c(c2c1=O)CCC(C)C3 (centres undefined) |  | 11.6 µM (active) |
| O=C(CSc1nccn1-c1cccc(F)c1)NC1CCCC1 | -1.66% |  |
| Cc1cccc(NC(=O)COc2ccc(Br)cc2C)n1 |  | 2 µM (active) |
| Cc1ccc(SCC(=O)c2cc(C)c(OC(=S)N(C)C)c(C)c2)cc1 |  | 7.31 µM (active) |
| Cc1noc(C)c1NC(=O)Nc1ccc2c(c1)C(=O)N([C@H](C)CO)C[C@H](C)[C@@H](CN(C)C(=O)Nc1ccccc1)O2 | 3.31% |  |
| Cn1c(=O)n(C)c2cc(C(=O)Nc3ccc4c(c3)OCO4)ccc21 |  | 8.2 µM (active) |
| c1ccc(CN2CCC(N=C3NN=C(c4ccc5c(c4)OCCO5)CS3)CC2)cc1 | 0.435% |  |
| O=C1/C(=C\Nc2ccccc2)CCN1c1ncccn1 |  | 11.6 µM (active) |
| COc1cccc(NC(=O)COC(=O)c2ccc3ccccc3n2)c1 | -0.83% |  |
| Cc1ccc(S(=O)(=O)N2CCN(C(=O)COC(=O)CNC(=O)c3ccc(C(C)(C)C)cc3)CC2)c(C)c1 | -0.764% |  |
| CCCOC(=O)C1=C(C)NC2=C(C(=O)C(C(=O)OC)C(C)C2)C1c1ccc(N(C)C)cc1 (centres undefined) | 0.467% |  |
| O=C(Cn1cnc2c(OCc3ccccc3)ncnc21)NCCCn1ccnc1 | 0.984% |  |
| COc1ccc(C(=O)C(C)OC(=O)c2cccc(S(=O)(=O)Nc3c(C)n(C)n(-c4ccccc4)c3=O)c2)cc1 (centres undefined) | 1.17% |  |
| COc1ccc(NS(=O)(=O)c2cc(NC(=O)c3ccc(S(=O)(=O)N(C)C)cc3)ccc2N2CCOCC2)cc1 | -0.544% |  |
| Cc1nn2c(=O)cc(COC(=O)c3ccc(NC(=O)C(C)(C)C)cc3)nc2s1 | -1.82% |  |

| SMILES | activity change, positive = activation | Potency |
| --- | --- | --- |
| COc1ccc(Cl)cc1NC(=O)COC(=O)c1ccc(Br)o1 | 1.48% |  |
| C#CCOCCOCCOCCNc1nc(N2CCN(C(=O)[C@H](CCC(=O)O)n3cc(CN)nn3)CC2)nc(N2CCN(C(=O)[C@H](CCC(=O)O)n3cc(CN)nn3)CC2)n1 | 0.694% |  |
| CC[C@]1(C(=O)OC)[C@H]2C(=O)N(C)C(=O)[C@H]2[C@H]2CN(C)C(=NCc3ccccc3)N21 | 4.13% |  |
| O=C(/C=C/c1ccc2c(c1)OCO2)NCc1cn2cc(Cl)ccc2n1 | 1.4% |  |
| COc1cccc(C(=O)Nc2nnc(S(=O)(=O)N(C)c3ccccc3)s2)c1 | -1.42% |  |
| CN(C)c1nc(=Nc2cccc(Cl)c2)ss1 | 2.77% |  |
| Cc1cccc(C(=O)OCC(=O)Nc2ccc(F)cc2)c1 | 8.07% |  |
| O=c1c2c(nc3cc(-c4cccc(Cl)c4)[nH]n13)CCCC2 |  | 0.517 µM (active) |
| Cc1cc(NC(=O)CSCC(=O)NC(C)c2ccccc2)no1 (centres undefined) | 1.08% |  |
| COc1ccc(-n2nnnc2-c2nc3ccccc3s2)cc1 |  | 1.46 µM (active) |
| CC(=O)c1sc(N/N=C\c2ccc(C)cc2)nc1C |  | 18.4 µM (active) |
| COCCCNC(=O)CC1C[C@H](C(=O)N2CCCCC2)[C@@]2(CCc3ccccc3)c3[nH]c4ccccc4c3CCN2C1=O (some centres undefined) | -2.19% |  |
| CC[C@]1(C(=O)OC)[C@H]2C(=O)N(Cc3ccccc3)C(=O)[C@H]2[C@H]2CN=C(SCc3ccc(Cl)cc3)N21 | -5.96% |  |
| COc1ccccc1OCC(=O)OCc1cc(-c2ccco2)on1 | -0.824% |  |
| CCCC(CNC(=O)COC(=O)C1=NNC(=O)CC1)c1ccc(Cl)cc1Cl (centres undefined) | -0.937% |  |
| COc1cc2ccccc2cc1C(=O)Nc1ccc(NC(=O)c2cccs2)cc1 | -6.8% |  |
| O=C(COc1ccc(F)cc1Br)NCC1COc2ccccc2O1 (centres undefined) | 0.352% |  |
| N#Cc1nc(-c2cccc3ccccc23)oc1N | 9.19% |  |
| CCN(C[C@H]1N[C@@](CC)(C(=O)OC)[C@H]2C(=O)N(C)C(=O)[C@@H]12)C(=O)Nc1ccc(F)cc1 | 3.56% |  |
| COc1cccc(-n2c(=S)[nH]c3c(oc4ccccc43)c2=O)c1 | 11.3% |  |
| COc1cc(/C=C/C(=O)OCC(=O)c2ccccc2)cc(OC)c1OC | 5.34% |  |
| CCc1c(C)sc(NC(=O)c2cccs2)c1C(N)=O |  | 18.4 µM (active) |
| Cn1c(=NC(=O)c2cnccn2)sc2ccccc21 |  | 8.2 µM (active) |
| Fc1ccc2nc(N3CCCCC3)sc2c1 |  | 7.31 µM (active) |
